Test results taken from PubChem BioAssay.
Where “and” joins values, the source holds several entries; their conditions need not be identical. Equal values may be shown once. Records with an inconclusive call do not appear. Calls of active or inactive are those of the source.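 The calls were made as follows, unless noted: active = normalized viability below 100% at a tested concentration; inactive = the rest.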

Columns and labels:
[1] = growth inhibition of DIPG glioma cells, dose response, cell-based, SU-DIPG-XVII, MIPE5.0, CellTiter-Glo, qHTS (AID 1347060; cut-off not given, nearly all actives have AC50 up to about 26 µM;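 as to AC50: cells exposed to compound for 48 hours before viability readout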); settings: SU-DIPG-XVII viability, CellTiter-Glo ATP luminescence
[2] = sensitizers of A549 cells to miR-34 induction, primary screen, imaging, A549 dox-inducible miR-34, nuclei and caspase counts (AID 1347080;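 active = compounds whose cell count with miR-34 switched on is under 0.7 times the count with it off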); settings: A549 miR-34 inducible, Hoechst nuclei count, 48 h
[3] = survival rescue of mitochondrial mutant cells in low glucose, primary screen, MELAS cybrids, Rieske KO mouse fibroblasts, CellTiter-Glo (AID 1508586;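 active = mean z-score across replicates of 1.96 or higher in either the MELAS or the Rieske mutant cell line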;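 also: z relative to plate mean and SD of compound and empty wells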)
[4] = growth inhibition of DIPG glioma cells, dose response, cell-based, SU-DIPG-XIII, MIPE4.0, CellTiter-Glo, qHTS (AID 1347061; cut-off not given, nearly all actives have AC50 up to about 37 µM;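 also: cells exposed to compound for 48 hours before readout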); settings: SU-DIPG-XIII viability, CellTiter-Glo ATP luminescence
[5] = growth inhibition of DIPG glioma cells, dose response, cell-based, JHH-DIPG-1, MIPE4.0, CellTiter-Glo, qHTS (AID 1347062; cut-off not given, nearly all actives have AC50 up to about 27 µM;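 as to AC50: cells exposed to compound for two days before readout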); settings: JHH-DIPG-1 viability, CellTiter-Glo ATP luminescence
[6] = growth inhibition of DIPG glioma cells, dose response, cell-based, SU-DIPG-IV, MIPE4.0, CellTiter-Glo, qHTS (AID 1347063; cut-off not given, nearly all actives have AC50 up to about 30 µM;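 also: compound exposure lasted 48 hours before the viability readout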); settings: SU-DIPG-IV viability, CellTiter-Glo ATP luminescence
[7] = growth inhibition of DIPG glioma cells, dose response, cell-based, SU-DIPG-XIII, MIPE5.0, CellTiter-Glo, qHTS (AID 1347064; cut-off not given, nearly all actives have AC50 up to about 23 µM;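 as to AC50: cells exposed to compound for 48 hours before the viability read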); settings: SU-DIPG-XIII viability, CellTiter-Glo ATP luminescence
[8] = viability loss in pontine glioma line – cell-based, SU-DIPG-XXV, MIPE5.0, CellTiter-Glo, qHTS, dose response (AID 1347065; cut-off not given, nearly all actives have AC50 up to about 26 µM;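 also: cells exposed to compound for 48 hours before ATP readout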); settings: CellTiter-Glo ATP luminescence
[9] = SU-DIPG-VI glioma cell viability, MIPE4.0 library, CellTiter-Glo luminescence, qHTS (AID 1347066; cut-off not given, nearly all actives have AC50 up to about 30 µM;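 also: cells exposed to compound for 48 hours before readout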); settings: CellTiter-Glo ATP luminescence
[10] = JHH-DIPG-1 glioma cell viability, MIPE5.0 library, CellTiter-Glo luminescence, qHTS (AID 1347067; cut-off not given, nearly all actives have AC50 up to about 26 µM;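 also: cells exposed to compound for 48 hours before readout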); settings: JHH-DIPG-1 glioma viability, CellTiter-Glo ATP luminescence
[11] = SU-DIPG-XXV glioma cell viability, MIPE5.0 library, qHTS (AID 1347068; cut-off not given, nearly all actives have IC50 up to about 30 µM;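 as to IC50: cells exposed to compound for 48 hours before viability readout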)
[12] = liver-stage malaria parasite growth inhibition, primary screen, cell-based, HepG2, luciferase luminescence, HepG2 viability (AID 624349; in the data active = parasite load remaining mostly below about 12%, no sharp cut-off; inactive = mostly above about 10%;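 also: 100% = mean of DMSO negative control wells on the same plate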); settings: P. berghei liver stage in HepG2, luciferase luminescence, concentration not given here; parasite load remaining: stronger effect = lower value; viability: measured here: HepG2 viability without parasites
[13] = molecular target: NAD(+) hydrolase SARM1 (Homo sapiens) (UniProt Q6SZW1); assay: SARM1 TIR NADase inhibitors, cell lysate, NAD-Glo luminescence (AID 1508614;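 active = compound whose remaining NAD level is above about 45 nM, limit read from the data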;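 also: higher remaining NAD means stronger inhibition of SARM1 NADase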); settings: SAM-TIR HEK293T lysate NADase, at 1 µM, stronger effect = higher value
NAD(+) hydrolase SARM1 (Homo sapiens), sequence (Q6SZW1 whole entry, looked up, the tested form may be a part): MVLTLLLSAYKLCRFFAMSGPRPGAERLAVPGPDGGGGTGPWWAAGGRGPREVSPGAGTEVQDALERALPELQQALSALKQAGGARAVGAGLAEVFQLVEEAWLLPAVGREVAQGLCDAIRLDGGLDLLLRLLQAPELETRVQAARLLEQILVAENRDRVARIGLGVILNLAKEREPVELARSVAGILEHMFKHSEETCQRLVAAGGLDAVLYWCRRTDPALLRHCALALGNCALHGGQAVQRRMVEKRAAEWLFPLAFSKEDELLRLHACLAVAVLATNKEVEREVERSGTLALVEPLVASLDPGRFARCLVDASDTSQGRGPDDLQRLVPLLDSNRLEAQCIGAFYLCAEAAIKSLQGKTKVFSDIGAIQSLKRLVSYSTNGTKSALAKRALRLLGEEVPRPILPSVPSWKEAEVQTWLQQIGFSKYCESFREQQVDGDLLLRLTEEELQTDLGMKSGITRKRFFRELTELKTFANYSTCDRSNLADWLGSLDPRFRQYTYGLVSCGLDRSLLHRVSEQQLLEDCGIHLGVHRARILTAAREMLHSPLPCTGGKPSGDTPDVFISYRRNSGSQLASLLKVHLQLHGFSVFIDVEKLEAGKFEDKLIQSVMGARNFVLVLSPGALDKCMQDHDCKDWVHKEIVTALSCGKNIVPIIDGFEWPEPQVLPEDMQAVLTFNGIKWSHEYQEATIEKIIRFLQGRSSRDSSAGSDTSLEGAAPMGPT

[14] = molecular target: Mitogen-activated protein kinase 7 (Homo sapiens) (UniProt Q13164); assay: ERK5 transactivation activators in reporter cells, primary screen, cell-based, HTS (AID 1508626;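 active = luciferase signal above three times the same-plate solvent-only control wells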;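 also: luciferase driven by Gal4-ERK5 fusion binding five Gal4 sites before minimal TATA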); settings: HeLa Gal4-ERK5 transactivation, 18 h, at 5 µM, stronger effect = higher value
Mitogen-activated protein kinase 7 (Homo sapiens), sequence (Q13164 whole entry, looked up, the tested form may be a part): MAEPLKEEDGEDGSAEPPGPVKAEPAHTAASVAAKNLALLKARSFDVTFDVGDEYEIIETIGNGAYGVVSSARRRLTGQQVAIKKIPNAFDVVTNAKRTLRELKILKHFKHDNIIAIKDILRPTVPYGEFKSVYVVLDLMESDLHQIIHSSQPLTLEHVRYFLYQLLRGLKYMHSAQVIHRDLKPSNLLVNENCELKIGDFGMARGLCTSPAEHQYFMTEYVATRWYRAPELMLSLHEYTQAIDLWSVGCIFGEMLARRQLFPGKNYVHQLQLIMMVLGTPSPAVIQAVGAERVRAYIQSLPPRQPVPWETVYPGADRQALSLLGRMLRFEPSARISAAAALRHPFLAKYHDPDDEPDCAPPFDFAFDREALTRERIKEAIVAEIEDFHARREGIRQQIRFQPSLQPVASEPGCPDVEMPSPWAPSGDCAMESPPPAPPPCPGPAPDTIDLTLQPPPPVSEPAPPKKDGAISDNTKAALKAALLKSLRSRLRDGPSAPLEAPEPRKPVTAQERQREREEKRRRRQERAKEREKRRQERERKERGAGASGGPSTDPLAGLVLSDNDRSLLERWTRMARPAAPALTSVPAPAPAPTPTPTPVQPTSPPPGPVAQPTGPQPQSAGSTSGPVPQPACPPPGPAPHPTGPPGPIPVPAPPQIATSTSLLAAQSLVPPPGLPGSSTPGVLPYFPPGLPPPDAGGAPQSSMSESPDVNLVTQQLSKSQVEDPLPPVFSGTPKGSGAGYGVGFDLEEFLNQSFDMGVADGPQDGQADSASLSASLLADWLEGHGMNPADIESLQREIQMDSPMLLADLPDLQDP

[15] = viability rescue of complex I mutant cybrids, primary screen, cell-based, galactose medium, ATP luminescence (AID 1645843;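 active = z-score of at least 1.8 in each of two replicates, scored against plate mean and spread of sample wells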;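 also: positive z means more ATP and so rescue of galactose-driven cybrid death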); settings: complex I mutant cybrid cells, 72 h, stronger effect = higher value
[16] = ovarian cancer cell viability with rucaparib, profiling panel, oncology-focused library, rucaparib conditional (AID 1508598); settings: patient-derived ovarian cancer cells, CellTiter-Glo viability, 144 h, stronger effect = lower value
[17] = stronger effect = lower value, cell number ratio, induced over uninduced
[18] = measured here: relative caspase fold change +Dox/-Dox
[19] = measured here: total cells with miR-34 induction, stronger effect = lower value
[20] = measured here: total cells without miR-34 induction
[21] = MELAS cybrid survival, CellTiter-Glo 48 h, stronger effect = higher value
[22] = Rieske KO mouse fibroblast survival, CellTiter-Glo 72 h

CC(=O)N1CCN(CCOc2ccc(C3CCN(C4=Nn5c(nnc5C(F)(F)F)CC4)CC3)cc2)CC1
6900: cell count [2, 20]
inactive: outcome [1] | fold change [2, 17] 0.859 | z-score [3, 21] -0.00811
0.882: fold change [2, 18]
-0.339: z-score [3, 22]
5930: cell count [2, 19]

CCCCN1CCC(CNC(=O)c2c3n(c4ccccc24)CCCO3)CC1
inactive: outcome [5]
active: AC50 [4] 6.62 µM | AC50 [6] 16.6 µM

Nc1ncnc2c1c(-c1cccc(OCc3ccccc3)c1)cn2C1CC(CN2CCCC2)C1 (configuration not stated)
inactive: fold change [2, 17] 1.06 | z-score [3, 21] -0.449
0.635: z-score [3, 22]
1430: cell count [2, 20]
0.675: fold change [2, 18]
1510: cell count [2, 19]
active: AC50 [4] 16.6 µM | AC50 [5] 20.9 µM | AC50 [6] 20.9 µM | AC50 [7] 1.18 µM | AC50 [8] 0.934 µM | AC50 [9] 1.18 µM | AC50 [10] 18.6 µM | IC50 [11] 4.68 µM

CCOC(=O)C1=C[C@@H](OC(CC)CC)[C@H](NC(C)=O)[C@@H](N)C1
-0.618: z-score [3, 22]
9340: cell count [2, 19]
83.1% and 67.5%: viability [12]
inactive: parasite load remaining [12] 175% and 21.5% | outcome [4] | outcome [5] | outcome [6] | outcome [7] | outcome [8] | outcome [9] | outcome [10] | outcome [11] | fold change [2, 17] 0.9 | z-score [3, 21] 0.348 | remaining NAD [13] 10 nM | luciferase signal [14] 56 AU | z-score [15] 0.705
1.08: fold change [2, 18]
10400: cell count [2, 20]

C[C@@H]1CCO[C@H]2Cn3cc(C(=O)NCc4ccc(F)cc4F)c(=O)c(O)c3C(=O)N12
inactive: outcome [4] | outcome [5]

O=C1c2c(O)cc(O)cc2O[C@H](c2cc(O)c(O)c(O)c2)[C@H]1O
inactive: outcome [4] | outcome [5] | outcome [6]

COc1ccc(Cc2ccc(NC(N)=O)cc2)cc1-c1cccc(Cl)c1
inactive: outcome [4] | outcome [5] | outcome [6] | outcome [7] | outcome [8] | outcome [9] | outcome [10]

Cc1cn([C@@H]2C[C@@H](O)[C@H](CO)O2)c(=O)[nH]c1=O
inactive: outcome [4] | outcome [5] | outcome [6] | outcome [7] | outcome [8] | outcome [9] | outcome [10] | outcome [11]

CN(C)C1CCN(C(=O)c2ccc(NC(=O)Nc3nc(N4CCOCC4)nc(N4CCOCC4)n3)cc2)CC1
active: AC50 [4] 0.833 µM | AC50 [5] 0.166 µM | AC50 [6] 0.0469 µM | AC50 [7] 0.525 µM | AC50 [8] 0.295 µM | AC50 [9] 0.264 µM | AC50 [10] 0.525 µM | IC50 [11] 0.934 µM

Cc1cc2c(F)c(Oc3ncnn4cc(OC[C@@H](C)O)c(C)c34)ccc2[nH]1
inactive: viability ([16]; at 0.000305 µM, OCI-C5x cells, with rucaparib 10 µM, 100% = cells with rucaparib alone) 117% | viability ([16]; at 0.000305 µM, OCI-C5x cells, without rucaparib) 131% | viability ([16]; at 0.000305 µM, OCI-P5x cells, with rucaparib 20 µM, 100% = cells with rucaparib alone) 112% | viability ([16]; at 0.000305 µM, OCI-P5x cells, without rucaparib) 105% | viability ([16]; at 0.00122 µM, OCI-C5x cells, with rucaparib 10 µM, 100% = cells with rucaparib alone) 131% | viability ([16]; at 0.00122 µM, OCI-C5x cells, without rucaparib) 128% | viability ([16]; at 0.00122 µM, OCI-P5x cells, with rucaparib 20 µM, 100% = cells with rucaparib alone) 112% | viability ([16]; at 0.00122 µM, OCI-P5x cells, without rucaparib) 109% | viability ([16]; at 0.00488 µM, OCI-C5x cells, with rucaparib 10 µM, 100% = cells with rucaparib alone) 125% | viability ([16]; at 0.00488 µM, OCI-C5x cells, without rucaparib) 126% | viability ([16]; at 0.00488 µM, OCI-P5x cells, with rucaparib 20 µM, 100% = cells with rucaparib alone) 108% | viability ([16]; at 0.0195 µM, OCI-C5x cells, with rucaparib 10 µM, 100% = cells with rucaparib alone) 111% | viability ([16]; at 0.0195 µM, OCI-C5x cells, without rucaparib) 124% | viability ([16]; at 0.0195 µM, OCI-P5x cells, with rucaparib 20 µM, 100% = cells with rucaparib alone) 110% | viability ([16]; at 0.0195 µM, OCI-P5x cells, without rucaparib) 102% | viability ([16]; at 0.0781 µM, OCI-C5x cells, with rucaparib 10 µM, 100% = cells with rucaparib alone) 123% | viability ([16]; at 0.0781 µM, OCI-C5x cells, without rucaparib) 141% | viability ([16]; at 0.0781 µM, OCI-P5x cells, without rucaparib) 108% | viability ([16]; at 0.313 µM, OCI-C5x cells, with rucaparib 10 µM, 100% = cells with rucaparib alone) 122% | viability ([16]; at 0.313 µM, OCI-C5x cells, without rucaparib) 129% | viability ([16]; at 0.313 µM, OCI-P5x cells, with rucaparib 20 µM, 100% = cells with rucaparib alone) 113% | viability ([16]; at 0.313 µM, OCI-P5x cells, without rucaparib) 106% | viability ([16]; at 1.25 µM, OCI-C5x cells, with rucaparib 10 µM, 100% = cells with rucaparib alone) 117% | viability ([16]; at 1.25 µM, OCI-C5x cells, without rucaparib) 135% | viability ([16]; at 1.25 µM, OCI-P5x cells, with rucaparib 20 µM, 100% = cells with rucaparib alone) 109% | viability ([16]; at 1.25 µM, OCI-P5x cells, without rucaparib) 102% | viability ([16]; at 5 µM, OCI-C5x cells, with rucaparib 10 µM, 100% = cells with rucaparib alone) 122% | viability ([16]; at 5 µM, OCI-C5x cells, without rucaparib) 139% | viability ([16]; at 5 µM, OCI-P5x cells, with rucaparib 20 µM, 100% = cells with rucaparib alone) 109%
active: AC50 [1] 14.8 µM | IC50 [11] 14.8 µM | viability ([16]; at 0.00488 µM, OCI-P5x cells, without rucaparib) 99.9% | viability ([16]; at 0.0781 µM, OCI-P5x cells, with rucaparib 20 µM, 100% = cells with rucaparib alone) 99% | viability ([16]; at 5 µM, OCI-P5x cells, without rucaparib) 97.4%

O=S(=O)(N=Cc1c(O)ccc2ccccc12)c1cccs1
active: AC50 [6] 9.35 µM
inactive: outcome [4] | outcome [5]

C[C@@]12C(=O)OC(=O)[C@@]1(C)C1CCC2O1
active: AC50 [4] 1.66 µM | AC50 [5] 2.64 µM | AC50 [6] 1.48 µM

c1cc(-c2cnn3cc(-c4ccc(OCCN5CCCCC5)cc4)cnc23)ccn1
inactive: parasite load remaining [12] 40.1%
103%: viability [12]
active: AC50 [4] 23.5 µM | AC50 [5] 10.5 µM | AC50 [6] 10.5 µM | AC50 [7] 13.2 µM | AC50 [8] 11.8 µM | AC50 [9] 23.5 µM | AC50 [10] 14.8 µM | IC50 [11] 11.8 µM

CCOC(=O)N1CCN(/[N+]([O-])=N/Oc2ccc([N+](=O)[O-])cc2C#N)CC1
active: AC50 [5] 1.32 µM
inactive: outcome [4]

CN[C@H]1[C@H](O[C@@H]2[C@H](O[C@@H]3[C@@H](O)[C@@H](O)[C@@H](N=C(N)N)[C@@H](O)[C@H]3N=C(N)N)O[C@H](C)[C@@]2(O)C=O)O[C@@H](CO)[C@@H](O)[C@H]1O
inactive: outcome [4] | outcome [5] | outcome [6] | outcome [9]

CCCCCCCCCCCCCC(=O)N[C@H](CO)[C@H](O)c1ccc([N+](=O)[O-])cc1
inactive: outcome [4] | fold change [2, 17] 0.96
active: AC50 [5] 2.96 µM | AC50 [6] 4.69 µM | AC50 [8] 18.6 µM
6010: cell count [2, 19]
6250: cell count [2, 20]
0.781: fold change [2, 18]

OC[C@H]1O[C@@H](OCCc2ccc(O)cc2)[C@H](O)[C@@H](O)[C@@H]1O
inactive: outcome [4] | outcome [5] | outcome [6] | outcome [9]

CNC(=O)c1ccc(Nc2cc(Nc3ccccc3S(=O)(=O)C(C)C)c3cc[nH]c3n2)nc1
active: AC50 [4] 16.6 µM | AC50 [5] 14.8 µM | AC50 [6] 11.8 µM | AC50 [9] 16.6 µM

C1=C/COCc2cc(ccc2OCCN2CCCC2)Nc2nccc(n2)-c2cccc(c2)OCC/1
active: AC50 [4] 14.8 µM | AC50 [5] 4.18 µM | AC50 [6] 2.35 µM | AC50 [9] 5.26 µM

C[C@]12CC[C@H](O)CC1=CCC1C2CC[C@]2(C)C(n3cnc4ccccc43)=CCC12 (some centres not stated)
active: AC50 [8] 20.9 µM
inactive: outcome [4] | outcome [5] | outcome [6] | outcome [11]
